For assay [1], the target named is Tyrosine-protein kinase Fyn (Homo sapiens) (UniProt P06241). Conditions: at 1 µM.
The target in assay [2] is Tyrosine-protein kinase HCK (Homo sapiens) (UniProt P08631). The note with it: at 0.1 µM.
Assay [3] has the same target. Conditions: at 1 µM.
Assay [4] addresses Insulin-like growth factor 1 receptor (Homo sapiens) (UniProt P08069). Conditions: at 0.1 µM.
Assay [5] has the same target. Conditions: at 1 µM.
Assay [6] deals with Insulin receptor (Homo sapiens) (UniProt P06213). Conditions: at 0.1 µM.
Chain of Insulin receptor (Homo sapiens) (P06213 28-758 limits assumed): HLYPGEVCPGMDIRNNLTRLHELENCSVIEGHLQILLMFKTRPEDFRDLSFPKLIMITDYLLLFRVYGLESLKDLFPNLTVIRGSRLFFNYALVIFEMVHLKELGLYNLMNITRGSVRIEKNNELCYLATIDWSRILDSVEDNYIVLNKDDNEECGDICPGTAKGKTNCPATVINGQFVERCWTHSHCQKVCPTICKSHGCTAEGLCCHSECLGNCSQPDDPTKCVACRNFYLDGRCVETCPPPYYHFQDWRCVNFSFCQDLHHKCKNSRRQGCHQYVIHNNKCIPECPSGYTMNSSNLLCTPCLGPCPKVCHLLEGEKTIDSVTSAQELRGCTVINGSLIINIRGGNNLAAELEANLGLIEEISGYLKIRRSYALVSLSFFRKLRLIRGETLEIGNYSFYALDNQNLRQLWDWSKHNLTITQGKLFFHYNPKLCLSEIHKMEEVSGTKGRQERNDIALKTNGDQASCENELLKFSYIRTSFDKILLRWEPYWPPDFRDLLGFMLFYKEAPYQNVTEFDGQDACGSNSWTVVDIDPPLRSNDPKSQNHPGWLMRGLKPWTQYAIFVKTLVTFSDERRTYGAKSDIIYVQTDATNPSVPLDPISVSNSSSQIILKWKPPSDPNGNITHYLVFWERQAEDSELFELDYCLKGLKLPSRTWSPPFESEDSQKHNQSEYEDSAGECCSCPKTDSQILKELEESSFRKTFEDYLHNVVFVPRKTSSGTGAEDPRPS
Chain of Insulin receptor (Homo sapiens) (P06213 763-1382 limits assumed): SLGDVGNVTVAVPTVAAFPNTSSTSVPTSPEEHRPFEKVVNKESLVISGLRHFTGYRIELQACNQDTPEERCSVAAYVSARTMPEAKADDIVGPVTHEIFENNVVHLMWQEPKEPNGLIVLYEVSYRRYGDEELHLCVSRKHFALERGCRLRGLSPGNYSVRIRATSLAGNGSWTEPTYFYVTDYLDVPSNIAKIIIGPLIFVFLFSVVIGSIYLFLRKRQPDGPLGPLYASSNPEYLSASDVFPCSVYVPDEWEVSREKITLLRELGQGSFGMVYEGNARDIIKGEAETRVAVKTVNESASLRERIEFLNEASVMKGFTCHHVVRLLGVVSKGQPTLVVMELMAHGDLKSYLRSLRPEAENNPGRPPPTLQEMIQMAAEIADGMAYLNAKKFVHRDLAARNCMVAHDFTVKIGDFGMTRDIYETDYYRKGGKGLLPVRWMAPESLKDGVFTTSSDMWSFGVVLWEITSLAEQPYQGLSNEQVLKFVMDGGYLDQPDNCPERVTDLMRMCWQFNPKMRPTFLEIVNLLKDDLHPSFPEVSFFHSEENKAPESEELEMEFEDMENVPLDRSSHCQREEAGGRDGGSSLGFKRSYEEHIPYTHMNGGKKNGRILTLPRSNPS
Assay [7] has the same target. Conditions: at 1 µM.
Assay [8] addresses Insulin receptor-related protein (Homo sapiens) (UniProt P14616). The note with it: at 0.1 µM.
For assay [9] the target is unchanged. Conditions: at 1 µM.
In assay [10] the target is T1, Tyrosine-protein kinase ITK/TSK (Homo sapiens) (UniProt Q08881).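 Further: mean percent inhibition of ITK from the GSK PKIS screen.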
T1 sequence (whole entry): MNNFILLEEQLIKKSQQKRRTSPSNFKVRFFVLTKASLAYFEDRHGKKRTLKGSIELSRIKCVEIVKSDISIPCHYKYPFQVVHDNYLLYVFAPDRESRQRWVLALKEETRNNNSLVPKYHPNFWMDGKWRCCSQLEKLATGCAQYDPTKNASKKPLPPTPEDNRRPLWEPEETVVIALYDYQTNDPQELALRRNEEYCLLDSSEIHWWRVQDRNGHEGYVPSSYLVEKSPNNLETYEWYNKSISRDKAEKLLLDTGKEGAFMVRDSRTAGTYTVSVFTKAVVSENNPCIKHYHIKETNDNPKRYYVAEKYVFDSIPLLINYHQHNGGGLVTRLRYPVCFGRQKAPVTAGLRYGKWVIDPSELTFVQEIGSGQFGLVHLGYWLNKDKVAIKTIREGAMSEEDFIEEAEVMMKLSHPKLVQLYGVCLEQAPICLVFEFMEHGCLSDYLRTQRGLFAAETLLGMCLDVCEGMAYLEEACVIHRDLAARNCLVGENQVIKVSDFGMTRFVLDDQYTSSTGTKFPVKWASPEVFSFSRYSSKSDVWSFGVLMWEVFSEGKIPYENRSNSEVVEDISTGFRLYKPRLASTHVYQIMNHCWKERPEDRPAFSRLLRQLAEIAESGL
The note with it: at 0.1 µM.

The structures appear in SMILES notation.

Chain of Insulin-like growth factor 1 receptor (Homo sapiens) (P08069 31-736 limits assumed): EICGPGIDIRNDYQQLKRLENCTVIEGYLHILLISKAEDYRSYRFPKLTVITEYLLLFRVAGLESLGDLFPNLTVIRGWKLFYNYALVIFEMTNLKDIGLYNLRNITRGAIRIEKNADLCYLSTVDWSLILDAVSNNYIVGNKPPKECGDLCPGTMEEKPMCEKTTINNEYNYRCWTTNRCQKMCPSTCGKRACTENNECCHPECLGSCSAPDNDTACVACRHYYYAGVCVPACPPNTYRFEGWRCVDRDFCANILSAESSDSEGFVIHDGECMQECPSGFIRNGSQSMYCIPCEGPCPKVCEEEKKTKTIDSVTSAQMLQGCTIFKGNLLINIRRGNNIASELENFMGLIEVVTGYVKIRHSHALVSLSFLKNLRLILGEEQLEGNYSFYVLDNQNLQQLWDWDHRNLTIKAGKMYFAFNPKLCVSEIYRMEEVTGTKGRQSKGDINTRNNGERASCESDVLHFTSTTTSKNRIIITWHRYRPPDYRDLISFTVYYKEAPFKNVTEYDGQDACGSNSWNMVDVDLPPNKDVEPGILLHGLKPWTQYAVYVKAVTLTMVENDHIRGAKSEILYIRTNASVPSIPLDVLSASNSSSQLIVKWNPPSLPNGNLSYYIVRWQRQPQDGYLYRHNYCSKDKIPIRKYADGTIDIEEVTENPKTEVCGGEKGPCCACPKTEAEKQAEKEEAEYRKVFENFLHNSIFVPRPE
Chain of Insulin-like growth factor 1 receptor (Homo sapiens) (P08069 741-1367 limits assumed): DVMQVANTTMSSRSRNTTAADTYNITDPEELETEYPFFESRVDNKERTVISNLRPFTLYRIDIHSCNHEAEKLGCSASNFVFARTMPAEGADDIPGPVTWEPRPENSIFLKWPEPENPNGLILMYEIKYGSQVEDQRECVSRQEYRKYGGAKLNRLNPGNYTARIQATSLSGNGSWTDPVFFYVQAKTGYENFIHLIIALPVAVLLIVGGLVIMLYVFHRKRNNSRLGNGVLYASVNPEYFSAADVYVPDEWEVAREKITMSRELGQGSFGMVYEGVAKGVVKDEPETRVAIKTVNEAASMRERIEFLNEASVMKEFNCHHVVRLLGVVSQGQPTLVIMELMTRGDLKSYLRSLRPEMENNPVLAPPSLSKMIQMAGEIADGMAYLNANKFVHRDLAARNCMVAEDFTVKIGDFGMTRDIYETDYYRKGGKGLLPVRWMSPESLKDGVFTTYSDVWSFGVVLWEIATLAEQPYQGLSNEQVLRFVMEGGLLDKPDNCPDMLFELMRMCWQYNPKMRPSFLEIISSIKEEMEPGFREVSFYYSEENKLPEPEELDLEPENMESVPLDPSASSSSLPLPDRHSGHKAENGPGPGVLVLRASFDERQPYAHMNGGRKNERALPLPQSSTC
Chain of Insulin receptor-related protein (Homo sapiens) (P14616 27-742 limits assumed): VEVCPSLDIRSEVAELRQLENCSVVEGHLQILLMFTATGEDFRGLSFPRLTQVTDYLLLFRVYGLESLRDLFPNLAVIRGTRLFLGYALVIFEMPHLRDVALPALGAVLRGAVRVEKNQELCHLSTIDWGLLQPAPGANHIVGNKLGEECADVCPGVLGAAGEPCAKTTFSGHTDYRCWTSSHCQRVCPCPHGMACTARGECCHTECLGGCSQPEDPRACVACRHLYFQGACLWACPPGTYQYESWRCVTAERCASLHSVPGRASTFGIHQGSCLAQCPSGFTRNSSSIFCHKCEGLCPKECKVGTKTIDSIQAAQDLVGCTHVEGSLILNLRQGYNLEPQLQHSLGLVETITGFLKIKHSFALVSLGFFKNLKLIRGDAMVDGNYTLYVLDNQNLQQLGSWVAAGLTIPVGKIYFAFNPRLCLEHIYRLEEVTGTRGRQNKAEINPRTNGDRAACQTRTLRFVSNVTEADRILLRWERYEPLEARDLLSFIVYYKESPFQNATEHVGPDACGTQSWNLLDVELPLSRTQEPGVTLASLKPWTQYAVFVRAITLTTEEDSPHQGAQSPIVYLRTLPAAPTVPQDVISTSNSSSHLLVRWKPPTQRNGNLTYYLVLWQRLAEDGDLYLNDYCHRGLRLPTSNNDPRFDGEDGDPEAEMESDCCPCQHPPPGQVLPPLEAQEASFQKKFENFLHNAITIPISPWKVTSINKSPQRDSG
Chain of Insulin receptor-related protein (Homo sapiens) (P14616 747-1297 limits assumed): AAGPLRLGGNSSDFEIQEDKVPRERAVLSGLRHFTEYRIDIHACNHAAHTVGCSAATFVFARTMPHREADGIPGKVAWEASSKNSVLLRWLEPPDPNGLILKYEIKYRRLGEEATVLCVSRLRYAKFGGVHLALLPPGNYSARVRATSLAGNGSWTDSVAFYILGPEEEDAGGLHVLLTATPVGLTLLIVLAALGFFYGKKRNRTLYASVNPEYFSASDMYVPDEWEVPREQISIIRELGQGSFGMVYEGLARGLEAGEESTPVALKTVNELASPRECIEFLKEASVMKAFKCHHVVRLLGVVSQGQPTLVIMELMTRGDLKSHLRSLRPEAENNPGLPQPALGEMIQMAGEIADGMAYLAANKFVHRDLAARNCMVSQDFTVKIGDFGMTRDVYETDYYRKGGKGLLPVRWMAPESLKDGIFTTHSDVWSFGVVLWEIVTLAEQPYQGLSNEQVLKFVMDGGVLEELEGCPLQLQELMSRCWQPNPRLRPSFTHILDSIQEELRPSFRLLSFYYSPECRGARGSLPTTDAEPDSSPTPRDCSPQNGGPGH
Chain of Tyrosine-protein kinase Fyn (Homo sapiens) (P06241 2-537 limits assumed): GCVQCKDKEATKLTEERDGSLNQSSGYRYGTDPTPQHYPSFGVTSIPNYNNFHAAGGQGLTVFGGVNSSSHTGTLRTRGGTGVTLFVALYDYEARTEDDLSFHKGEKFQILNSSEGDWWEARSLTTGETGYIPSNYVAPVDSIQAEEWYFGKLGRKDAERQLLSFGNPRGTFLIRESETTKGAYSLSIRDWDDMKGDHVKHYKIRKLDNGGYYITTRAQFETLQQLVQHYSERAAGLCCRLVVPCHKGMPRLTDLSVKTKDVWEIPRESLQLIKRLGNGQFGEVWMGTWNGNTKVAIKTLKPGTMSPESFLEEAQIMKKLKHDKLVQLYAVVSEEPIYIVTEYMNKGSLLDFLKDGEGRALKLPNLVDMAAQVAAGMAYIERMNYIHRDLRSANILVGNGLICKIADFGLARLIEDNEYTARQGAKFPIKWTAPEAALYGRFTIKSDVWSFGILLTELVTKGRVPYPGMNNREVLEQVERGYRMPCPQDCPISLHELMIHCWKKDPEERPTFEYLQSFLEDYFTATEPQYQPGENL
Chain of Tyrosine-protein kinase HCK (Homo sapiens) (P08631 2-526 limits assumed): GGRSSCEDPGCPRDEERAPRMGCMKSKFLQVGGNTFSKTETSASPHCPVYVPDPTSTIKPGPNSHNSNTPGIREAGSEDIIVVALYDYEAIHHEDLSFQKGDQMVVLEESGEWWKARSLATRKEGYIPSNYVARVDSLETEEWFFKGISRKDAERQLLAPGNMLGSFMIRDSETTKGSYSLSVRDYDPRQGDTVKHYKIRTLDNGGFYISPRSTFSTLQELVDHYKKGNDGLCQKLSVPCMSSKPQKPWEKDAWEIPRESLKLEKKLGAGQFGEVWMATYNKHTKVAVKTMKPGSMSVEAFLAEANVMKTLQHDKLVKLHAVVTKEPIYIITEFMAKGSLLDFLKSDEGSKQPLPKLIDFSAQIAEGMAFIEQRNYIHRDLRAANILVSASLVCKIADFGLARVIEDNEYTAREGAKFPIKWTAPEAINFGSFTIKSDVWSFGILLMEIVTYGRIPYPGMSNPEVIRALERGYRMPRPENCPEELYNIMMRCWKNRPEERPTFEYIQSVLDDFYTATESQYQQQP

By inhibition is commonly meant the drop in the measured response relative to a control, in per cent. In the case of `Cc1cc(O)cc(C)c1/C=C/c1cncc(C(=O)N(C)C)c1`, the inhibition in assay [1] was found to be 4.2%; in assay [2], 4.54%; in assay [3], 10.8%; in [4], 2.54%; in assay [5], 5.15%; in assay [6] it was 2.68%. Further, the inhibition in assay [7] came to 0.32%; in [8] it was 2.71%; in assay [9] it was 1%; in assay [10], 1.43%.

Turning to `CCS(=O)(=O)c1ccc(OC)c(Nc2ncc(-c3cccc(OC)c3)o2)c1`, the inhibition in [1] came out at 76.5%; in assay [2], 21.1%; in assay [3] it was 67.2%; in [4], 2.1%; in assay [5], 4.95%; in assay [6], 0.3%. For the same molecule, the inhibition came out at 5.78% in assay [7], 3.08% in assay [8], 3.36% in assay [9] and 1.61% in [10].

As to `COc1cc(/C=N/Nc2ncnc3c2cnn3C(C)C)ccc1O`, the inhibition in assay [1] came to 40.2%; in assay [2], 7.16%; in assay [3], 32.6%; in assay [4], 9.1%; in assay [5], 7.79%; in assay [6], 2.75%. The inhibition in assay [7] is 2.59%; in assay [8], -1.25%; in [9] it was 2.79%; in assay [10], 1.18%.

For the molecule `NS(=O)(=O)c1ccc(-c2cc3ccncc3cc2OCc2ccccc2)cc1`, the inhibition in assay [1] is 3.52%; in [2], 4.9%; in assay [3], 6.46%; in [4] it was 1.47%; in [5], 2.17%; in assay [6], 4.34%. The inhibition was 5.38% in assay [7], 2.36% in assay [8], 2.61% in assay [9] and 0.77% in assay [10].

For `COc1cc(Nc2nccc(-c3cnn4ncccc34)n2)cc(OC)c1`, the inhibition in assay [1] was found to be 40.3%; in assay [2], 5.71%; in [3] it was 32.8%; in assay [4], 13.8%; in assay [5], 65.4%; in assay [6], 12.3%. Further, the inhibition was determined as 70% in assay [7], 3.56% in assay [8], 22.1% in assay [9] and 0.74% in assay [10].

`Cc1ccc(NC(=O)CC2CC2)cc1-c1ccc(C(=O)NCC2CC2)cc1`: the inhibition worked out at 5.9% in assay [1]; 9% in assay [2]; 10.3% in [3]; 1.36% in [4]; 2.09% in assay [5]; 2.71% in [6]. Moreover, the inhibition in assay [7] was 5.25%; in assay [8], 2.99%; in assay [9], 3.28%; in assay [10], 1.08%.

For `Cc1ccc2c(-c3ccnc(Nc4cccc(C(F)(F)F)c4)n3)c(-c3ccccc3)nn2n1`, the inhibition in assay [1] worked out at 61%; in assay [2] it was 11.3%; in [3], 45.1%; in assay [4], 2.54%; in assay [5] it was 4.76%; in assay [6] it was 8.09%. Also, the inhibition came to 24.8% in assay [7], 2.33% in assay [8], 6.16% in [9] and 1.33% in [10].

Regarding `COc1cc2ncnc(Nc3ccc4c(cnn4Cc4ccccc4)c3)c2cc1OC`, the inhibition in assay [1] was 35.7%; in assay [2], 11.4%; in [3], 48.5%; in assay [4], -1.14%; in assay [5], -0.72%; in assay [6], 2.75%. Moreover, the inhibition in [7] is 3.75%; in [8], 0.39%; in [9], 2.09%; in assay [10], 0.88%.

As to `Cc1ccc(C(=O)NC2CC2)cc1-c1ccc2[nH]ncc2c1`, the inhibition is 0.93% in assay [1]; -3.84% in assay [2]; -2.13% in assay [3]; 29.6% in [4]; -5.48% in assay [5]; 0.44% in assay [6]. Further, the inhibition in assay [7] is -2.94%; in [8], -3.94%; in assay [9] it was -4.42%; in assay [10], -2.18%.

On to `c1ccc(Cc2nc3ccc(Nc4ncnc5ccccc45)cc3[nH]2)cc1`, for which the inhibition is 5.58% in assay [1]; 3.53% in assay [2]; 11.5% in assay [3]; 2.6% in [4]; 3.88% in [5]; 3.54% in assay [6]. The inhibition is 8.19% in assay [7], 2.51% in assay [8], 3.31% in assay [9] and 0.82% in assay [10].

In the case of `NC(=O)c1cccc(Nc2nccc(Nc3cccc(F)c3)n2)c1`, the inhibition in assay [1] came to 43.2%; in [2], 3.16%; in assay [3] it was 30.8%; in [4], 1.8%; in assay [5], 20.9%; in [6] it was 4.46%. The inhibition in [7] was 21.1%; in assay [8], -0.57%; in assay [9], 1.15%; in [10] it was -0.24%.

Regarding `CCOc1nccc2c1nc(-c1nonc1N)n2CC`, the inhibition worked out at 3.27% in [1]; 4.58% in assay [2]; 11.4% in assay [3]; 7.26% in assay [4]; 7.09% in assay [5]; 0.75% in [6]. Besides, the inhibition in assay [7] is -1.17%; in assay [8], 1.03%; in assay [9], 2.48%; in assay [10], 1.74%.

With `Oc1cccc(-c2nc(-c3ccccc3)[nH]c2-c2ccncc2)c1`, the inhibition in assay [1] is 17.9%; in assay [2], 13.7%; in [3] it was 51.2%; in assay [4], 2.68%; in assay [5], 5.15%; in [6], 1.16%. In addition, the inhibition in assay [7] amounted to 2.18%; in assay [8], 2.79%; in [9], 0.88%; in assay [10], 1.78%.

With `O=C(Nc1ccc(Oc2ccc3[nH]c(NC(=O)c4ccco4)nc3c2)cc1)Nc1cc(C(F)(F)F)ccc1F`, the inhibition in assay [1] was 19.9%; in assay [2], 7.54%; in assay [3], 47.3%; in [4], -8.65%; in assay [5], -5.27%; in assay [6], 1.23%. Also, the inhibition in assay [7] is 1.66%; in assay [8], 0.43%; in assay [9] it was 0.25%; in [10], -2.86%.

The values above are taken from ChEMBL document CHEMBL1961873, “Compounds: GSK PKIS; Assays: Nanosyn kinase panel” (2012).
